# The campaign covered roughly 5,500 compounds. About 2,000 (36%) were called active. Roughly 18% stayed inconclusive and do not appear here. The list shows a part of the results. Unmarked numbers belong to inactive results. No stated cut-off is given here; in the data, active means normalized growth mostly below about 0.91 (no sharp cut-off); inconclusive means no clear call, values can overlap the other calls; inactive means mostly above about 0.92.
# Assay: chemical genetic growth profiling, strain panel (AID 1159580);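 further: tested at 20 µM; growth read once vehicle control cultures reached saturation at 30 °C; 1 = growth at the plate median or of vehicle wells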
# Details: growth OD
# [1] = S. cerevisiae deletion strains, locus YDL101C, strain DUN1, stronger effect = lower value
# [2] = S. cerevisiae deletion strains, locus YHR030C, strain SLT2, stronger effect = lower value
smiles,measurement,setting,value
Cn1nccc1-c1cc(Cl)cc(Cl)c1O,normalized growth,"S. cerevisiae deletion strains, locus YAR019C, strain CDC15, stronger effect = lower value",0.955
same,normalized growth,"S. cerevisiae deletion strains, locus YBL105C, strain PKC1, stronger effect = lower value",0.959
same,normalized growth,"S. cerevisiae deletion strains, locus YBR135W, strain CKS1, stronger effect = lower value",0.963
same,normalized growth,"S. cerevisiae deletion strains, locus YBR136W, strain MEC1, stronger effect = lower value",0.959
same,normalized growth,"S. cerevisiae deletion strains, locus YBR160W, strain CDC28, stronger effect = lower value",0.969
same,normalized growth,"S. cerevisiae deletion strains, locus YDL017W, strain CDC7, stronger effect = lower value",0.962
same,normalized growth,"S. cerevisiae deletion strains, locus YDL028C, strain MPS1, stronger effect = lower value",0.964
same,normalized growth,[1],0.964
same,normalized growth,"S. cerevisiae deletion strains, locus YDL108W, strain KIN28, stronger effect = lower value",0.967
same,normalized growth,"S. cerevisiae deletion strains, locus YDL132W, strain cdc53, stronger effect = lower value",0.966
same,normalized growth,"S. cerevisiae deletion strains, locus YDL214C, strain PRR2, stronger effect = lower value",0.799
same,normalized growth,"S. cerevisiae deletion strains, locus YDR052C, strain DBF4, stronger effect = lower value",0.971
same,normalized growth,"S. cerevisiae deletion strains, locus YDR054C, strain cdc34, stronger effect = lower value",0.969
same,normalized growth,"S. cerevisiae deletion strains, locus YDR226W, strain ADK1, stronger effect = lower value",0.981
same,normalized growth,"S. cerevisiae deletion strains, locus YDR477W, strain SNF1, stronger effect = lower value",0.731
same,normalized growth,"S. cerevisiae deletion strains, locus YER123W, strain YCK3, stronger effect = lower value",0.739
same,normalized growth,"S. cerevisiae deletion strains, locus YER133W, strain GLC7, stronger effect = lower value",0.687 (active)
same,normalized growth,"S. cerevisiae deletion strains, locus YFL009W, strain cdc4, stronger effect = lower value",0.982
same,normalized growth,"S. cerevisiae deletion strains, locus YFL029C, strain CAK1, stronger effect = lower value",0.952
same,normalized growth,"S. cerevisiae deletion strains, locus YFR003C, strain YPI1, stronger effect = lower value",0.961
same,normalized growth,"S. cerevisiae deletion strains, locus YFR019W, strain FAB1, stronger effect = lower value",0.869
same,normalized growth,"S. cerevisiae deletion strains, locus YFR028C, strain CDC14, stronger effect = lower value",0.975
same,normalized growth,"S. cerevisiae deletion strains, locus YGR040W, strain KSS1, stronger effect = lower value",0.745
same,normalized growth,"S. cerevisiae deletion strains, locus YGR052W, strain FMP48, stronger effect = lower value",0.742
same,normalized growth,"S. cerevisiae deletion strains, locus YGR092W, strain DBF2, stronger effect = lower value",0.722
same,normalized growth,[2],0.617 (active)
same,normalized growth,"S. cerevisiae deletion strains, locus YHR079C, strain IRE1, stronger effect = lower value",0.698
same,normalized growth,"S. cerevisiae deletion strains, locus YHR082C, strain KSP1, stronger effect = lower value",0.748
same,normalized growth,"S. cerevisiae deletion strains, locus YHR205W, strain SCH9, stronger effect = lower value",0.787
same,normalized growth,"S. cerevisiae deletion strains, locus YIL147C, strain SLN1, stronger effect = lower value",0.96
same,normalized growth,"S. cerevisiae deletion strains, locus YJL095W, strain BCK1, stronger effect = lower value",0.676
same,normalized growth,"S. cerevisiae deletion strains, locus YJL128C, strain PBS2, stronger effect = lower value",0.917
same,normalized growth,"S. cerevisiae deletion strains, locus YJL157C, strain FAR1, stronger effect = lower value",0.749
same,normalized growth,"S. cerevisiae deletion strains, locus YJR016C, strain ILV3, stronger effect = lower value",0.962
same,normalized growth,"S. cerevisiae deletion strains, locus YJR066W, strain TOR1 (second series), stronger effect = lower value",0.673
same,normalized growth,"S. cerevisiae deletion strains, locus YJR066W, strain TOR1, stronger effect = lower value",0.686
same,normalized growth,"S. cerevisiae deletion strains, locus YKL048C, strain ELM1, stronger effect = lower value",0.908
same,normalized growth,"S. cerevisiae deletion strains, locus YKL067W, strain YNK1, stronger effect = lower value",0.817
same,normalized growth,"S. cerevisiae deletion strains, locus YKL101W, strain HSL1, stronger effect = lower value",0.835
same,normalized growth,"S. cerevisiae deletion strains, locus YKL193C, strain SDS22, stronger effect = lower value",0.934
same,normalized growth,"S. cerevisiae deletion strains, locus YKL203C, strain TOR2, stronger effect = lower value",0.798
same,normalized growth,"S. cerevisiae deletion strains, locus YLR113W, strain HOG1, stronger effect = lower value",0.571 (active)
same,normalized growth,"S. cerevisiae deletion strains, locus YLR133W, strain CKI1, stronger effect = lower value",0.825
same,normalized growth,"S. cerevisiae deletion strains, locus YLR403W, strain SFP1, stronger effect = lower value",0.678
same,normalized growth,"S. cerevisiae deletion strains, locus YML070W, strain DAK1, stronger effect = lower value",0.719
same,normalized growth,"S. cerevisiae deletion strains, locus YMR001C, strain CDC5, stronger effect = lower value",0.947
same,normalized growth,"S. cerevisiae deletion strains, locus YMR205C, strain PFK2 (second series), stronger effect = lower value",0.795
same,normalized growth,"S. cerevisiae deletion strains, locus YMR277W, strain FCP1, stronger effect = lower value",0.934
same,normalized growth,"S. cerevisiae deletion strains, locus YNL006W, strain LST8, stronger effect = lower value",0.968
same,normalized growth,"S. cerevisiae deletion strains, locus YNL020C, strain ARK1, stronger effect = lower value",0.819
same,normalized growth,"S. cerevisiae deletion strains, locus YNL161W, strain CBK1, stronger effect = lower value",0.956
same,normalized growth,"S. cerevisiae deletion strains, locus YNL183C, strain NPR1, stronger effect = lower value",0.757
same,normalized growth,"S. cerevisiae deletion strains, locus YNL207W, strain RIO2, stronger effect = lower value",0.948
same,normalized growth,"S. cerevisiae deletion strains, locus YNL222W, strain SSU72, stronger effect = lower value",0.964
same,normalized growth,"S. cerevisiae deletion strains, locus YNL307C, strain MCK1 (second series), stronger effect = lower value",0.798
same,normalized growth,"S. cerevisiae deletion strains, locus YOL078W, strain AVO1, stronger effect = lower value",0.95
same,normalized growth,"S. cerevisiae deletion strains, locus YOL136C, strain PFK27, stronger effect = lower value",0.773
same,normalized growth,"S. cerevisiae deletion strains, locus YOR061W, strain CKA2, stronger effect = lower value",0.744
same,normalized growth,"S. cerevisiae deletion strains, locus YOR119C, strain RIO1, stronger effect = lower value",0.798
same,normalized growth,"S. cerevisiae deletion strains, locus YOR231W, strain MKK1, stronger effect = lower value",0.795
same,normalized growth,"S. cerevisiae deletion strains, locus YOR329C, strain SCD5, stronger effect = lower value",0.963
same,normalized growth,"S. cerevisiae deletion strains, locus YPL031C, strain PHO85, stronger effect = lower value",0.704
same,normalized growth,"S. cerevisiae deletion strains, locus YPL153C, strain RAD53, stronger effect = lower value",0.718
same,normalized growth,"S. cerevisiae deletion strains, locus YPL204W, strain HRR25, stronger effect = lower value",0.685
same,normalized growth,"S. cerevisiae deletion strains, locus YPL209C, strain IPL1, stronger effect = lower value",0.965
same,normalized growth,"S. cerevisiae deletion strains, locus YPL256C, strain CLN2, stronger effect = lower value",0.718 (active)
same,normalized growth,"S. cerevisiae deletion strains, locus YPR025C, strain CCL1, stronger effect = lower value",0.961
same,normalized growth,"S. cerevisiae deletion strains, locus YPR106W, strain ISR1, stronger effect = lower value",0.948
same,normalized growth,"S. cerevisiae deletion strains, locus YPR111W, strain DBF20, stronger effect = lower value",0.952
same,normalized growth,"S. cerevisiae deletion strains, strain NNK1, stronger effect = lower value",0.96
same,normalized growth,"S. cerevisiae deletion strains, strain TSCII, stronger effect = lower value",0.947
O=S(=O)(NCc1ccc(F)cc1F)c1cccc(C(F)(F)F)c1,normalized growth,"S. cerevisiae deletion strains, locus YAL013W, strain DEP1, stronger effect = lower value",0.969
same,normalized growth,"S. cerevisiae deletion strains, locus YBR229C, strain ROT2, stronger effect = lower value",0.98
same,normalized growth,"S. cerevisiae deletion strains, locus YCL061C, strain MRC1, stronger effect = lower value",0.972
same,normalized growth,[1],0.985
same,normalized growth,"S. cerevisiae deletion strains, locus YDL134C, strain PPH21, stronger effect = lower value",0.894 (active)
same,normalized growth,"S. cerevisiae deletion strains, locus YDR150W, strain NUM1, stronger effect = lower value",0.911
same,normalized growth,"S. cerevisiae deletion strains, locus YEL061C, strain CIN8, stronger effect = lower value",0.988
same,normalized growth,"S. cerevisiae deletion strains, locus YGR078C, strain PAC10, stronger effect = lower value",0.976
same,normalized growth,"S. cerevisiae deletion strains, locus YGR229C, strain SMI1, stronger effect = lower value",0.98
same,normalized growth,[2],0.946
same,normalized growth,"S. cerevisiae deletion strains, locus YHR087W, strain rtc3, stronger effect = lower value",0.978
same,normalized growth,"S. cerevisiae deletion strains, locus YJL187C, strain SWE1, stronger effect = lower value",0.972
same,normalized growth,"S. cerevisiae deletion strains, locus YJR043C, strain POL32, stronger effect = lower value",0.984
same,normalized growth,"S. cerevisiae deletion strains, locus YJR075W, strain HOC1, stronger effect = lower value",0.947
same,normalized growth,"S. cerevisiae deletion strains, locus YKL190W, strain CNB1, stronger effect = lower value",0.977
same,normalized growth,"S. cerevisiae deletion strains, locus YLR039C, strain RIC1, stronger effect = lower value",0.884
same,normalized growth,"S. cerevisiae deletion strains, locus YLR058C, strain SHM2 (second series), stronger effect = lower value",0.979
same,normalized growth,"S. cerevisiae deletion strains, locus YLR085C, strain ARP6, stronger effect = lower value",0.954
same,normalized growth,"S. cerevisiae deletion strains, locus YLR262C, strain YPT6, stronger effect = lower value",0.844
same,normalized growth,"S. cerevisiae deletion strains, locus YML094W, strain GIM5, stronger effect = lower value",0.962
same,normalized growth,"S. cerevisiae deletion strains, locus YMR219W, strain ESC1, stronger effect = lower value",0.979
same,normalized growth,"S. cerevisiae deletion strains, locus YMR263W, strain SAP30, stronger effect = lower value",0.979
same,normalized growth,"S. cerevisiae deletion strains, locus YMR307W, strain GAS1, stronger effect = lower value",0.899
same,normalized growth,"S. cerevisiae deletion strains, locus YNL153C, strain GIM3, stronger effect = lower value",1.01
same,normalized growth,"S. cerevisiae deletion strains, locus YNL298W, strain CLA4 (second series), stronger effect = lower value",0.968
same,normalized growth,"S. cerevisiae deletion strains, locus YNL322C, strain KRE1, stronger effect = lower value",0.973
same,normalized growth,"S. cerevisiae deletion strains, locus YNR030W, strain Alg12, stronger effect = lower value",0.986
same,normalized growth,"S. cerevisiae deletion strains, locus YPL055C, strain LGE1, stronger effect = lower value",0.873
same,normalized growth,"S. cerevisiae deletion strains, locus YPL241C, strain CIN2, stronger effect = lower value",0.982
same,normalized growth,"S. cerevisiae deletion strains, locus YPR135W, strain CTF4, stronger effect = lower value",0.913
same,normalized growth,"S. cerevisiae strains, strain wild type, stronger effect = lower value",0.98
